PME-1 primary: PME-1 (human) inhibition. hit rate 0.53% among 320,000. Q9Y570. AID 2130. recombinant PME-1, FP-Rh probe fluorescence polarization. inhibition, % at 5.9 µM;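 active = inhibition above the campaign mean of all compounds plus 3 SD, cut at about 26% in these data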;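 note: competitive labeling of PME-1 active site by serine hydrolase directed probe; inhibitors block probe labeling so polarization falls and inhibition rises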
PREPL inh: human PREPL enzyme inhibition | Q4J6C6 | recombinant PREPL, fluorescence polarization activity-based probe | inhibition, % at 5.96 µM | hit rate 0.68% among 320,000 | AID 2751; in the data active = inhibition above about 43%
LYPLA1 counter: counter-screen for PME1 inhibitors: inhibitors of human LYPLA1. recombinant LYPLA1, FP-Rh probe fluorescence polarization. inhibition, % at 5.9 µM. hit rate 0.16% among 320,000. AID 2174;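 active = inhibition above the mean of all tested compounds plus 3 SD, set per campaign, cut at about 14% in these data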;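 note: inhibitors block serine hydrolase probe labeling of LYPLA1 so polarization falls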
Target sequence (O75608 whole entry, looked up): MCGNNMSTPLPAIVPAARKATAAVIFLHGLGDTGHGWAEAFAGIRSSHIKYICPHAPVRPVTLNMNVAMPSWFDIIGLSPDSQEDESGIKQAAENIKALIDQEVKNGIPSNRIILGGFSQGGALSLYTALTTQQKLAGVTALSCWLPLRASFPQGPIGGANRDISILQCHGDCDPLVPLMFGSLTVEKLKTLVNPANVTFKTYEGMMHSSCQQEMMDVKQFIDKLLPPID
GSTO1 inh: blocks human GSTO1 in RBBP9 counter-screen | P78417 | recombinant GSTO1, activity-based probe fluorescence polarization | inhibition, % at 5.96 µM | hit rate 1.1% among 300,000;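 active = inhibition above the campaign mean inhibition plus 3 SD, cut at about 35% in these data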
Target sequence (P78417 whole entry, looked up): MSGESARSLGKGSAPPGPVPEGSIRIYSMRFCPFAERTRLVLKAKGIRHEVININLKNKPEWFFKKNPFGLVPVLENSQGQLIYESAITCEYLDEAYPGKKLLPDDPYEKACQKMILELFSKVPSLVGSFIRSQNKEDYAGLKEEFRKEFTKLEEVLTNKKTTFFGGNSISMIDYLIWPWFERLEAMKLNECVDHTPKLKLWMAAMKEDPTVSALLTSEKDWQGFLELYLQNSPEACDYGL
LYPLA2 counter: counter-screen for PME1 inhibitors: inhibitors of human LYPLA2; hit rate 0.38% among 320,000; O95372; inhibition, % at 5.9 µM; recombinant LYPLA2, FP-Rh probe fluorescence polarization;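 active = inhibition above the screen-wide mean plus 3 SD, limit set per campaign, cut at about 26% in these data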
Fam108B counter: blocks mouse Fam108B hydrolase in RBBP9 counter-screen; inhibition, % at 9.51 µM; hit rate 0.33% among 300,000; recombinant Fam108B, FP-Rh probe fluorescence polarization;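 active = inhibition above the screen mean inhibition plus 3 SD, computed separately per campaign, cut at about 18% in these data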;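 note: inhibitors lower polarization as less probe binds the enzyme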
Fam108b inh conf: Fam108b (mouse) hydrolase inhibition, confirmation assay; hit rate 44% among 930; AID 1978; shares compounds with Fam108B counter; recombinant Fam108b, FP-Rh probe fluorescence polarization; inhibition, % at 9.51 µM;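 active = inhibition above a limit from the primary screen, the mean over all compounds plus 3 SD, cut at about 19% in these data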;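 note: inhibitors free the probe so polarization falls as inhibition rises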
Fam108b inh: mouse ABHD17B inhibition; shares compounds with Fam108B counter; inhibition, % at 20 µM; hit rate 44% among 260; recombinant Fam108b, gel-based ABPP, fluorophosphonate probe; in the data active = inhibition above about 40%
Large screens that a line does not name were inactive (follow-up assays come after a bar, where shown). Rows were chosen to be rich in hits. Some 2% of all compounds tested hit in one or more screens of this group.

Brc1ccc(N/N=C(/N=Nc2nn[nH]n2)c2ccccc2)cc1	PME-1 primary 51, Fam108B counter 25 | Fam108b inh conf 28
COc1ccc(C(=O)COc2ccccc2C(=O)Nc2ccccc2)cc1	none
COc1cc(S(=O)(=O)N(Cc2ccc(C)cc2)Cc2ccco2)ccc1-n1cnnn1	none
Nc1nc(-c2ccco2)c(-c2ccco2)s1	none
CCCN1CCN(C(=O)c2oc3ccccc3c2NC(=O)C2CC2)CC1	none
COc1ccc(OCC(=O)OCC(=O)NC2CCCCC2C)cc1 (centres undefined)	none (no result: GSTO1 inh, Fam108B counter)
COC(=O)c1sc(NC(=S)NNC(=O)c2c(Br)c(C)nn2C)c(C(=O)OC)c1C	Fam108B counter 26 | Fam108b inh conf 24
O=C(Nc1ccc(Cl)cn1)c1ccccc1[N+](=O)[O-]	none
O=C(COC(=O)CNC(=O)c1ccc(Cl)cc1)Nc1cccc(S(=O)(=O)N2CCCC2)c1	Fam108B counter 64 | Fam108b inh conf inactive
Cc1cc2c(N=O)c(NO)ccc2[nH]1	PME-1 primary 49, Fam108B counter 33 | Fam108b inh conf inactive
CC1CCCCN1S(=O)(=O)c1ccc(C(=O)Nc2ccccc2-c2nc3ccccc3[nH]2)cc1 (centres undefined)	PME-1 primary 28, Fam108B counter 32 | Fam108b inh conf 72
N=C1/C(=C\c2ccc(-c3cccc(C(=O)O)c3)o2)C(=O)N=C2SC=C(c3ccccc3)N12	Fam108B counter 24 | Fam108b inh conf inactive
O=C(c1cc(O)c(O)c([N+](=O)[O-])c1)c1ccccc1F	Fam108B counter 49 | Fam108b inh conf 91 | Fam108b inh inactive
Cc1c(NC(=S)NC(=O)c2cccc3ccccc23)cccc1C(=O)O	none
CCCc1cc2c(cc1NC(=O)c1ccco1)OCO2	none
Cc1ccc(S(=O)(=O)Nc2csc(C)c2C(=O)O)cc1	Fam108B counter 47 | Fam108b inh conf inactive
NC(=S)C1COc2ccccc2O1 (centres undefined)	none
O=S(=O)(Nc1nc2ccccc2nc1NCc1ccco1)c1ccc(Cl)cc1	none
CCN(CC)S(=O)(=O)c1ccc(N/N=C/c2ccc(O)cc2O)nc1	PME-1 primary 48, Fam108B counter 22 | Fam108b inh conf inactive
CCCCCCOc1ccc(C(=O)O)cc1	none
O=C(Cn1ccccc1=O)Nc1ccc(Cl)c(S(=O)(=O)N2CCCCC2)c1	none (no result: GSTO1 inh, Fam108B counter)
CN1C(=O)/C(=C/c2ccc(C(=O)Nc3ccc(O)cc3C(=O)O)cc2)SC1=S	PME-1 primary 35, Fam108B counter 19 | Fam108b inh conf inactive
O=C1N(CCCl)c2ccc(Br)cc2C12OCCO2	none
O=S(=O)(c1c(F)cccc1F)N1CCN(C(=S)NCc2ccc3c(c2)OCO3)CC1	Fam108B counter 25 | Fam108b inh conf inactive
Cc1cc(C)c(NC(=O)CN2C(=O)NC3(CCc4ccccc43)C2=O)c(Cl)c1 (centres undefined)	none (no result: PME-1 primary, LYPLA1 counter, GSTO1 inh, LYPLA2 counter, Fam108B counter)
CCOC(=O)/C=c1\s/c(=C\c2sccc2C)c(=O)n1CC(=O)NCc1ccc(C)cc1	none
O=C(c1cc2ncc(Br)cn2n1)N1CCN(C(=O)c2ccco2)CC1	Fam108B counter 19 | Fam108b inh conf inactive
CCCN1Cc2cccc(C(=O)NCCc3cccc(C)c3)c2C1=O	none
O=C(NC1CCCCC1)c1sc(=S)n2c1[nH]c(=O)c1ccccc12	Fam108B counter 35 | Fam108b inh conf 32 | Fam108b inh 85
CC(C)CSC1=NSC2=NC(=O)/C(=C\c3coc4ccccc4c3=O)C(=N)N12	Fam108B counter 37 | Fam108b inh conf 40 | Fam108b inh inactive
CC(C)(C)C1CCC(N2CCN(c3ccccc3)CC2)CC1 (centres undefined)	none
O=C(Nc1ccc(Cl)cc1)c1cc2c(cc1O)[nH]c1ccccc12	Fam108B counter 25 | Fam108b inh conf inactive
COc1ccccc1OCc1nc(C#N)c(NCCCn2ccnc2)o1	none
CC1CCCN(CCCNC(=O)c2ccc3c(c2)N(Cc2ccccc2F)C(=O)c2ccccc2S3(=O)=O)C1 (centres undefined)	none
Cc1ccc(C)c(Cn2nc(-c3ccccc3)ccc2=O)c1	none

Source: PubChem (The Scripps Research Institute Molecular Screening Center)
